From PubChem BioAssay (Tox21) come the findings set out here.

Results filed as inconclusive are left out. Entries that show only a call come without a potency. The source made the active and inactive calls. Calls come from the whole dose curve; as a rule, active = well fitted activation curve with a large enough effect in the repeat runs; inconclusive = weak or mixed curves, or effect the other way; inactive = no such curve, though single readings can be large or run the other way.
Potency is the fitted concentration of half-maximal effect.

This assay in a line: qHTS assay to identify small molecule agonists of the retinoic acid receptor (RAR) signaling pathway (AID 1159553). The conditions noted are these: C3RL4 RARE luciferase reporter, agonist, 6 h; series mostly up to 73.3 µM. From the text: National Center for Advancing Translational Sciences [NCATS] NIH Chemical Genomics Center [NCGC] U.S. Environmental Protection Agency [EPA] National Institutes of Environmental Health Sciences [NIEHS] National Toxicology Program [NTP] Assay overview: All-trans Retinoic acid (atRA) is the potent natural metabolite of retinol and plays an important role in normal embryonic development and maintenance of cellular phenotype in adult animals. atRA is the activating ligand for the retinoic acid receptors (RARs) which form heterodimers with retinoid X receptors (RXRs) on the retinoic acid response element (RARE). Through activation of the RAR/RXRs nuclear receptors, atRA regulates the transcription of a large number of protein-coding genes and regulatory RNAs. Intracellular levels of atRA are controlled by the retinol signaling pathway (RSP) that regulates the biosynthesis and catabolism of atRA to maintain physiological levels. Chemicals that interfere with the RSP can cause abnormal intracellular levels of atRA and therefore are potential developmental toxicants. To assess compounds for the potential adverse effect on embryonic development through interfering with retinol signaling, a cell-based RARE luciferase reporter gene assay was used. C3RL4 cell line (OARSA/CFSAN/FDA, Laurel, MD) was used to screen Tox21 10K compound library for identifying activators of the RSP.
Assay Protocol Summary: C3RL4 cells were seeded at 1,000/well in 5 uL of assay medium into white solid 1,536-well tissue culture plates (Greiner Bio-One North America Inc. Monroe, NC) using a Multidrop Combi (Thermo Scientific, Waltham, MA) dispenser. After incubation at 37 C and 5% CO2 for an overnight, 23 nL of compounds dissolved in DMSO, positive control or DMSO only were transferred by a Pintool station (Kalypsys, San Diego, CA). After 6 hr incubation at 37 C and 5% CO2, 5 uL of Amplite Luciferase reagent (AAT Bioquest Inc. Sunnyvale, CA) was added to each assay plate using a Flying Reagent Dispenser (FRD) (Aurora Discovery, San Diego, CA). Luminescence was quantified on a ViewLux plate reader (PerkinElmer, Waltham, MA) after 30 min incubation at room temperature.
For the molecule `O=C(CCl)NCO`, the Potency entry is “inactive”.
To `C=C(Cl)CSC(=S)N(CC)CC` belongs “inactive”; to `O=C(Cl)CCl`, “inactive”.
The result for `CN1COCN(Cc2cnc(Cl)s2)/C1=N\[N+](=O)[O-]` reads “inactive”; that for `ClCCCCCCCl`, “inactive”.
The result for `C#CCOC(=O)/C=C(C)/C=C/CC(C)CCCC(C)C` (stereo not given) reads “inactive”.
As for `C=C(C)[C@H]1CN[C@H](C(=O)O)[C@H]1CC(=O)O`, the Potency result is “inactive”.
The result for `CC(C)[C@]12CC(=O)[C@H](C)[C@H]1C2` reads “inactive”.
To `ClCC1CO1` (stereo not given) belongs “inactive”; to `N[C@@H](Cc1ccc(Oc2cc(I)c(O)c(I)c2)c(I)c1)C(=O)O`, “inactive”.
To `CCOC(=O)NC(C)(C)Cc1ccc(Cl)cc1` belongs “inactive”; to `CN=CNc1ccc(C)cc1C`, “inactive”.
Take `CCC(=O)OC1(c2ccccc2)CCN(C)CC1`: the Potency result was “inactive”.
To `O=c1[nH]c2ccccc2o1` belongs “inactive”; to `Nc1c(Cl)c(F)nc(OCC(=O)O)c1Cl`, “inactive”; to `S=C=S`, “inactive”.
Regarding `COC(=O)[C@@H](N)CCCN/C(N)=N/[N+](=O)[O-]`, the Potency entry was “inactive”.
With `CCC1(c2cccc(O)c2)CCCCN(C)C1` (stereo not given), the Potency entry was “inactive”.
For `C=CC=O`, the Potency entry is “inactive”.
As to `Cc1ccc(S(=O)(=O)N[C@@H](CCCCN)C(=O)CCl)cc1`, the Potency result is “inactive”.
The result for `N=C(N)[Se]` reads “inactive”; that for `Clc1ccc(C(Cl)(Cl)Cl)cn1`, “inactive”; that for `COP(=O)(O)OC`, “inactive”.
The result for `CN(C)C(=O)Oc1cc(OC(=O)N(C)C)cc(C(O)CNC(C)(C)C)c1` (stereo not given) reads “inactive”; that for `CNC(=O)Oc1cc(C)c(N(C)C)c(C)c1`, “inactive”.
To `O=C(Cl)C(Cl)(Cl)Cl` belongs “inactive”; to `OCC(Cl)CCl` (stereo not given), “inactive”; to `CCC(C)(C#N)N=NC(C)(C#N)CC` (stereo not given), “inactive”.
Regarding `CCc1ccc(C2CCNCC2)cc1`, the Potency result was “inactive”.
For the molecule `CCC(C)C(C)(COC(N)=O)COC(N)=O` (stereo not given), the Potency result is “inactive”.
To `CC(Cl)(Cl)Cl` belongs “inactive”; to `O=C(Cl)c1ccccc1`, “inactive”.
To `CC(C)c1ccc(O)cc1` belongs “inactive”.
In the case of `CCOC(=O)Nc1cccc(OC(=O)Nc2ccccc2)c1`, the Potency was 27.3 µM (active).
To `CC(=NC#N)N(C)Cc1ccc(Cl)nc1` belongs “inactive”; to `CC(C)(C)c1cc(O)ccc1O`, “inactive”; to `CCCCCCCCBr`, “inactive”.
For `CC(=O)OCC1=C(C(=O)O)N2C(=O)[C@@H](N)[C@H]2SC1`, the Potency result is “inactive”.
To `O=C(Cl)OCc1ccccc1` belongs “inactive”; to `NCC1(CC(=O)O)CCCCC1`, “inactive”.
